Measurements published in PubChem BioAssay AID1689 (NMMLSC, 2009).
Measured potencies and affinities stand elsewhere. Unmarked numbers belong to inactive results.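 The calls were made as follows: active = curve fits scoring over 52 on a 0 to 100 blend rewarding potency under 10 µM and span over 20%; inactive = the rest.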

Molecular target: ATP-dependent translocase ABCB1 (Homo sapiens) (UniProt P08183)
Assay: ABCB1 efflux pump inhibitor potency, dose response, Jurkat-DNR cells, JC-1, flow cytometry (AID 1689)
Details: JC-1 efflux; series mostly up to 66.6 µM; inhibition: at the top concentration

ATP-dependent translocase ABCB1 (Homo sapiens), sequence (P08183 whole entry, looked up): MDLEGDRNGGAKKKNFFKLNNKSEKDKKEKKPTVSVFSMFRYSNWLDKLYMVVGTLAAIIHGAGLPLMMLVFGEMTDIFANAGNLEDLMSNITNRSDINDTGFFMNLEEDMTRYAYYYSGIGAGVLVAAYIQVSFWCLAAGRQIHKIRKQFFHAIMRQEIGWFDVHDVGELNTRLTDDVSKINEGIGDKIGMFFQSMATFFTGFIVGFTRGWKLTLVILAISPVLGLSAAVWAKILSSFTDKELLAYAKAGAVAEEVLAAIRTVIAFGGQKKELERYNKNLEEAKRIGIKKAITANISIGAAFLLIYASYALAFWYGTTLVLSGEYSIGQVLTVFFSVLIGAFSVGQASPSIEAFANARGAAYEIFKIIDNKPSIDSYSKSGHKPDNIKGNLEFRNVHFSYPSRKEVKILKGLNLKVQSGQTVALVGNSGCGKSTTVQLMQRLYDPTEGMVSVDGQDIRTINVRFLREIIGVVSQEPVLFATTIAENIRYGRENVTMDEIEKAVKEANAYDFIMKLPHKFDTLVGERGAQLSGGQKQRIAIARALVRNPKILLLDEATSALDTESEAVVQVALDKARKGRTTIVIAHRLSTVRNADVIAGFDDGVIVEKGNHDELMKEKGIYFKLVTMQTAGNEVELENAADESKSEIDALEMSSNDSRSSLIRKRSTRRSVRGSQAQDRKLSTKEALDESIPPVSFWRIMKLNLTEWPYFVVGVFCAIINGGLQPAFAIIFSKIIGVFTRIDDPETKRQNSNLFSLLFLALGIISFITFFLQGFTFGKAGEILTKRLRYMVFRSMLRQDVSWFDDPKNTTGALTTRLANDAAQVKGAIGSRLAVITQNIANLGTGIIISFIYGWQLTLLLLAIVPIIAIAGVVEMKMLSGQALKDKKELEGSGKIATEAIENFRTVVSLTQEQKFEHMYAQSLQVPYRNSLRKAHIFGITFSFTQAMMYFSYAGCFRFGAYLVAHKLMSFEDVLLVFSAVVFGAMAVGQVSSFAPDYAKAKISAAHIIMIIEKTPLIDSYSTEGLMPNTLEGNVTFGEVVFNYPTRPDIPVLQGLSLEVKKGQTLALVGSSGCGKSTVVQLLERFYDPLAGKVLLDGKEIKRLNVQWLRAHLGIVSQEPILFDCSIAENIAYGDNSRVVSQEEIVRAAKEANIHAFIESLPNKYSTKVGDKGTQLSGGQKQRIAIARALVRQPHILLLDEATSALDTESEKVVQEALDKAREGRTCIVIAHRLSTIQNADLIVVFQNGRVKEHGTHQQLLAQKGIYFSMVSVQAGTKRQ

Going from COC(=O)c1cc(NC(=O)c2ccccc2)c(=O)oc1/C=C/Nc1ccc(Oc2ccccc2)cc1 to CCOc1ccccc1NC(=O)C(OC(=O)c1ccc(N(C)C)cc1)c1ccccc1 (stereo not drawn), the “inhibition” value rises from -244% to 6.84%.

Compared with CN(C)c1ccc(/C=C2\SC(=S)N(Nc3ncc(C(F)(F)F)cc3Cl)C2=O)cc1, CC1=NN(c2ccc([N+](=O)[O-])cc2)C(=O)/C1=C/N(C)C is lower in “inhibition” value: 42% for the first, 27.7% for the second.

Going from COc1cc(C(=O)Nc2ccc(S(=O)(=O)NC(C)C)cc2)cc(OC)c1OC to COc1ccc2cc(C(=O)OC(C)C)sc(=O)c2c1OC, the “inhibition” value rises from 3.51% to 12.8%.

Compared with CN1CCN(C2=CC3=CC(=C(C#N)C#N)CCC3CC2)CC1 (stereo not drawn), N#CC(C#N)=C1C=C2C=C(N3CCOCC3)CCC2CC1 (stereo not drawn) is lower in “inhibition” value: 44.9% for the first, -7.21% for the second.

Compared with N#CC(C#N)=C1C=C2C=C(N3CCCCCC3)CCC2CC1 (stereo not drawn), CCN(CC)C1=CC2=CC(=C(C#N)C#N)CCC2CC1 (stereo not drawn) is higher in “inhibition” value: -21.8% for the first, 98.6% for the second.

Going from CC(C)C(NS(=O)(=O)c1ccccc1)C(=O)OCc1cc([N+](=O)[O-])cc2c1OCOC2 (stereo not drawn) to CC(=O)Nc1ccc(Nc2ccc(S(=O)(=O)C(F)(F)F)cc2[N+](=O)[O-])cc1, the “inhibition” value rises from 3.67% to 15.1%.

Going from COC(=O)c1ccc(C(C(=O)NC2CCCCC2)N(Cc2ccccc2)C(=O)Cc2cccs2)cc1 (stereo not drawn) to Cc1c(C(=O)Nc2ccc(F)cc2)c2ccccn2c1CCc1ccncc1, the “inhibition” value falls from 35.9% to 19.6%.

First: O=[N+]([O-])c1ccc(Nc2nc(Cl)nc(NCCO)n2)cc1
Second: Cc1cc(C)c(C#N)c(SCc2c(F)cccc2[N+](=O)[O-])n1
The “inhibition” value of the first is lower: 9.77% for the first, 14.2% for the second.

Going from COc1ccc(CCNC(=O)COC(=O)/C=C/c2ccc(OC)c(OC)c2)cc1 to CCCCN1/C(=C/c2ccc3ccccc3[n+]2CC)Sc2ccccc21, the “inhibition” value rises from -20.9% to 7.55%.

Compared with CCCCN(C)C1=CC2=CC(=C(C#N)C#N)CCC2CC1 (stereo not drawn), COc1ccccc1Nc1nc2nonc2nc1N1CCCCC1C (stereo not drawn) is lower in “inhibition” value: 29.7% for the first, 5.44% for the second.

First: CNc1nc2cc([N+](=O)[O-])c([N+](=O)[O-])cc2nc1NC
Second: COc1cccc(-c2nc(N3CC(C)CC(C)C3)c3ccccc3n2)c1O (stereo not drawn)
The “inhibition” value of the first is lower: 10.5% for the first, 28.2% for the second.

CCOC(=O)c1sc2cc([N+](=O)[O-])cc(SCC(C)C)c2c1N was tested, and the inhibition was 56.3% [at 2.47 µM].
